Reference: PubChem BioAssay (Tox21)
Several values for one entry are separate records, joined by “and”; a condition that tells them apart may be missing. Equal values may be shown once. Records with an inconclusive call do not appear. Where a call stands in place of a potency, no number is given. Where a structure was tested more than once in an assay, its records may differ in their call. Activity calls are given as the source filed them. The call rests on the fitted dose curve; in most records, active means well fitted cell-killing curve with a large enough effect in the repeat runs; inconclusive means weak or mixed curves, or effect the other way; inactive means no such curve, though single readings can be large or run the other way.
Potency means the concentration at half of the fitted maximal effect.

Experiment: qHTS assay to identify small molecule agonists of the vitamin D receptor (VDR) signaling pathway - cell viability counter screen (AID 743224); further: nearly all actives have a fitted effect of over 50% in size
Conditions: VDR-bla HEK293T viability, CellTiter-Glo luminescence, 16 h; series mostly up to 62.6 µM
Description: U.S. Tox21 Program National Center for Advancing Translational Sciences [NCATS] NIH Chemical Genomics Center [NCGC] U.S. Environmental Protection Agency [EPA] National Institutes of Environmental Health Sciences [NIEHS] National Toxicology Program [NTP] U.S. Food and Drug Administration [FDA] Tox21 Assay Overview: The vitamin D receptor (VDR), a member of nuclear hormone receptor superfamily, plays a critical role in calcium homeostasis and bone metabolism. It is also involved in cell differentiation and growth, and thrombogenicity. […] The cytotoxicity of the Tox21 compound library against the VDR-bla cell line was tested in parallel by measuring the cell viability using CellTiter-Glo assay (Promega, Madison, WI) in the same wells.
Tox21 Assay Protocol Summary: VDR-bla cells were dispensed at 2,000 cells/6 uL/well into black wall/clear-bottom 1536-well plates using a Multidrop Combi (Thermo Fisher Scientific, Waltham, MA) dispenser. After the assay plates were incubated at a 37C and 5% CO2 for 4 h, 23 nL of compounds dissolved in DMSO, positive controls or DMSO only was transferred to the assay plate by a Pintool station (Kalypsys, San Diego, CA). The plates were incubated at 37C and 5% CO2 for 16 h. After 1 uL of LiveBLAzerTM B/G FRET substrate was added using a Bioraptr Flying Reagent Dispenser (FRD) workstation (Beckman Coulter, Indianapolis, IN, USA), the plates were incubated at room temperature for 2 h, and fluorescence intensity was measured by an Envision plate reader (PerkinElmer, Shelton, CT). For cell viability readout that measures cytotoxicity, 3 ul/well of CellTiter-Glo reagent was added into the assay plates using a FRD. After 30 min incubation at room temperature, the luminescence intensity in the plates was measured using a ViewLux (PerkinElmer) plate reader.
In the case of Cc1cc2nc3c(=O)[nH]c(=O)nc-3n(C[C@H](O)[C@H](O)[C@H](O)CO)c2cc1C, the Potency is reported as “inactive”.
With c1ccc2c(c1)c1cccc3ccc4cccc2c4c31 the Potency was “inactive”.
With c1ccc2c(c1)Oc1ccccc1S2 the Potency was “inactive”.
In the case of Nc1ccc(Cl)cc1Cl, the Potency is reported as “inactive”.
In the case of CCOC(=O)C(C#N)=C(c1ccccc1)c1ccccc1, the Potency is reported as “inactive”.
With COc1ccccc1/C=C/C=O the Potency was “inactive”.
For CC1=CCC(C(C)(C)O)CC1 (stereo not given), the Potency was “inactive”.
In the case of CN1C(C(=O)Nc2ccccn2)=C(O)c2ccccc2S1(=O)=O, the Potency is reported as “inactive”.
For C=CC(C)(CCC=C(C)C)OC(C)=O (stereo not given), the Potency was “inactive”.
In the case of Cc1cccc(C(=O)O)c1, the Potency is reported as “inactive”.
With CC(C)CC(C)(O)C#CC(C)(O)CC(C)C (stereo not given) the Potency was “inactive”.
With C=C(C)C(=O)OCCOC(=O)C(=C)C the Potency was “inactive”.
In the case of CCCC(=O)O, the Potency is reported as “inactive”.
In the case of NNc1ccc(C(=O)O)cc1, the Potency is reported as “inactive”.
In the case of Cc1ccc2c(n1)Oc1ccc(C(C)C(=O)OCC(=O)N(C)C)cc1C2 (stereo not given), the Potency is reported as “inactive”.
In the case of CC(C)OC(=O)C(C)(C)Oc1ccc(C(=O)c2ccc(Cl)cc2)cc1, the Potency is reported as 13.8 µM (active) and inactive.
In the case of C#C[C@]1(O)CC[C@H]2[C@@H]3CCc4cc(OC)ccc4[C@H]3CC[C@@]21C, the Potency is reported as “inactive”.
In the case of CC1=CC2C3CC(C=C3C)C2C1 (stereo not given), the Potency is reported as “inactive”.
With C[Si](C)(C)O[Si](C)(C)C the Potency was “inactive”.
With O=C1OC2(c3cc(Br)c(O)c(Br)c3Oc3c2cc(Br)c(O)c3Br)c2c(Cl)c(Cl)c(Cl)c(Cl)c21 the Potency was “inactive”.
With CC(=O)Oc1ccccc1C(=O)Nc1ncc([N+](=O)[O-])s1 the Potency was 12.6 µM (active).
For CCCc1c(OCCCCc2nn[nH]n2)ccc(C(C)=O)c1O, the Potency was “inactive”.
With O=[N+]([O-])c1ccc2c(c1)Cc1ccccc1-2 the Potency was “inactive”.
With c1cc(N(CC2CO2)CC2CO2)ccc1OCC1CO1 (stereo not given) the Potency was “inactive”.
With c1ccc(Nc2ccccc2)cc1 the Potency was “inactive”.
In the case of O=C(c1ccc(OCCN2CCCCC2)cc1)c1c(-c2ccc(O)cc2)sc2cc(O)ccc12, the Potency is reported as 55 µM (active) and 21.9 µM (active) and 33.5 µM (active).
In the case of c1cc(-c2ccncc2)ccn1, the Potency is reported as “inactive”.
In the case of OCCO, the Potency is reported as “inactive”.
In the case of Cc1cccc([N+](=O)[O-])c1C, the Potency is reported as “inactive”.
With Cc1c(OCC(F)(F)F)ccnc1CS(=O)c1nc2ccccc2[nH]1 (stereo not given) the Potency was “inactive”.
With CN(C)CCN(Cc1cccs1)c1ccccn1 the Potency was “inactive”.
For O=CCc1ccccc1, the Potency was “inactive”.
In the case of CCC(C)c1ccccc1O (stereo not given), the Potency is reported as “inactive”.
For Nc1ccc(Nc2ccccc2)cc1, the Potency was “inactive”.
For COc1cc([C@@H]2c3cc4c(cc3[C@H](O)[C@H]3COC(=O)[C@H]23)OCO4)cc(OC)c1OC, the Potency was “inactive”.
In the case of O=C(OCc1ccccc1)c1ccccc1O, the Potency is reported as “inactive”.
With CCCCNS(=O)(=O)c1ccccc1 the Potency was “inactive”.
For O=C=Nc1ccc(Cc2ccc(N=C=O)cc2)cc1, the Potency was “inactive”.
In the case of O=CCCCC=O, the Potency is reported as “inactive”.
For CC(C)OC=O, the Potency was 52 µM (active) and inactive.
